Laboratory results from PubChem BioAssay (NCI).
About 83,000 compounds went through this panel and 20% of them were active in at least one assay; those are over-represented in the sample as a whole.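 96-well plates, one dose, 48 hours. Percent growth reported; active if below 10.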 Values without a mark were called inactive. Active and inactive are the calls of the source.

How the values were obtained:
Assay in all cases: NCI-60 one-dose screen, 48 h (100 = growth as untreated, 0 = no growth, -100 = all killed)
Conditions in all cases: 10 µM unless noted
NCI-H226 lung = test system: NCI-H226 lung
NCI-H322M lung = test system: NCI-H322M lung
HOP-62 NSCLC = test system: HOP-62 NSCLC
NCI-H460 lung = test system: NCI-H460 lung
HOP-92 NSCLC = test system: HOP-92 NSCLC
NCI-H522 lung = test system: NCI-H522 lung
A549/ATCC NSCLC = test system: A549/ATCC NSCLC
786-0 renal = test system: 786-0 renal
COLO 205 colon = test system: COLO 205 colon
DU-145 prostate = test system: DU-145 prostate
K-562 leukemia = test system: K-562 leukemia
MALME-3M melanoma = test system: MALME-3M melanoma
MDA-MB-231 breast = test system: MDA-MB-231 breast
RXF 393 renal = test system: RXF 393 renal
SF-268 CNS = test system: SF-268 CNS
SF-295 CNS = test system: SF-295 CNS
SF-539 CNS = test system: SF-539 CNS
UACC-257 melanoma = test system: UACC-257 melanoma
M14 melanoma = test system: M14 melanoma

SMILES	growth (NCI-H226 lung)	growth (NCI-H322M lung)	growth (HOP-62 NSCLC)	growth (NCI-H460 lung)	growth (HOP-92 NSCLC)	growth (NCI-H522 lung)	growth (A549/ATCC NSCLC)	growth (786-0 renal)	growth (COLO 205 colon)	growth (DU-145 prostate)	growth (K-562 leukemia)	growth (MALME-3M melanoma)	growth (MDA-MB-231 breast)	growth (RXF 393 renal)	growth (SF-268 CNS)	growth (SF-295 CNS)	growth (SF-539 CNS)	growth (UACC-257 melanoma)	growth (M14 melanoma)
O=C(CCC(=O)N/N=C/c1ccccc1O)N/N=C/c1ccccc1O	61.8%	29.3%	36.2%	44.4%	57.1%	51.8%	62.6%	69.7%	35.4%	48.4%	40.4%	62.5%	49%	58.9%	33.2%	89.6%	30%	76%	36.4%
O=C(Cn1c(-c2ccc([N+](=O)[O-])cc2)nc2ccccc21)NNC(=O)c1cccnc1	60.3%	88.6%	95.2%	76.2%	38%	54.7%	91.1%	93%	92.6%	90.3%	63.4%	105%	92.4%	98.7%	89.2%	83.4%	88.9%	86.7%	91%
COc1ccc(/C=N/C2=C(C#N)C(c3cccc(Cl)c3)c3c(ccc4ccccc34)O2)cc1 (centres undefined)	36%	62.7%	49.5%	16.8%	44.8%	3.61% (active)	44.9%	19.8%	31.3%	55.7%	11.1%	44.5%	38%	26.5%	45.9%	21.8%	7.29% (active)	62.6%	15.6%
C=CCc1c2c(c(OC)c3ccoc13)C(=O)/C(=C/c1ccccc1OC)O2	72.8%	65.9%	80%	31.3%	58.8%	48.5%	60.2%	94.1%	104%	35%	49.5%	88.8%	50.9%	24.8%	60.4%	60.1%	94.7%	63.7%	64.2%
Cc1cccc2c1NC(=O)C2(c1ccc(O)cc1)c1ccc(O)cc1	25.2%	10.1%	92%	103%	48.7%	61.4%	71.6%	94.8%	-4.74% (active)	84.6%	99.9%	93.1%	86.3%	-11.2% (active)	96.7%	73.1%	95.2%	79.4%	94.4%
N#Cc1cccc(-c2c(-c3ccc4ccccc4c3)oc3ccccc3c2=O)c1	71.2%	64.6%	41.5%	17.9%	51.8%	10.5%	34.9%	35.5%	36.7%	77.1%	11.5%	48.7%	55.7%	81.7%	65.8%	34.2%	43.4%	58.2%	6.18% (active)
